Measured values: PubChem BioAssay AID588676 (Johns Hopkins Ion Channel Center, 2011)
Among all 310,000 compounds or so, about 3,900 (1.3%) were called active.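 Rule for the calls: active = calcium-response B-score plate-corrected more than 3 library SD below zero, starting fluorescence within 5 deviations, no agonist response on first addition; inactive = the rest.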 This excerpt belongs to a sample that is enriched for actives.

These compounds were tested against Mas-related G-protein coupled receptor member X1 (Homo sapiens) (UniProt Q96LB2) (assay: antagonists of human MrgX1 receptor, primary screen, HEK293 cells, Fluo-4 calcium flux (AID 588676;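 for B-score: peak minus trough fluorescence over baseline after final BAM8-22 challenge near maximal dose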)). Details: Fluo-4, BAM8-22 antagonism, at 10 µM; hits give low values.
Mas-related G-protein coupled receptor member X1 (Homo sapiens), sequence (Q96LB2 whole entry, looked up): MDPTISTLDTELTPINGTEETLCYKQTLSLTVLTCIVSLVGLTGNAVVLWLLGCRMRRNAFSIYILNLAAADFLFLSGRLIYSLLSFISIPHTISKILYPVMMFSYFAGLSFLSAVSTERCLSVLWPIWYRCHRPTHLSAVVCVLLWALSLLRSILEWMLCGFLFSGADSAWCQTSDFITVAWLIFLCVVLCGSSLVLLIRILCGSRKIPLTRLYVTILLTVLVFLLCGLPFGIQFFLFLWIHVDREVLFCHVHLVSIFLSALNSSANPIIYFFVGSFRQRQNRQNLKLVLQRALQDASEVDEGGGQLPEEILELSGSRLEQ

B-score, active:
CCOC(=O)c1cn(Cc2cccc(C)c2)nn1 -5.74
Cc1cc(C)n(CCNC(=O)CC2C(=O)NCCN2Cc2ccc(C)o2)n1 (configuration not stated) -4.73
Cc1ccc(-c2nn(C(C)(C)C)c3ncnc(N)c23)cc1 -4.54
CC(=O)Nc1ccc(OC(=O)COc2ccc(Br)cc2)cc1 -4.53
CN(c1cccc(NC(=O)Nc2ccc(Cl)cc2)c1)S(C)(=O)=O -8.9
C/C(=N\NC(=O)Cc1ccc(F)cc1)c1ccc(F)cc1 -8.25
c1ccc(-c2[nH]ncc2-c2nc3ccccc3[nH]2)cc1 -5.86
O=[N+]([O-])c1ccc2c(c1)Nc1nc3ccccc3nc1N2 -4.67
C=CCSc1nc(Cc2ccc(Cl)cc2)nc2ccccc12 -5.91
CCOC(=O)N1CCN(C(=O)c2cn(C)c3ccc(S(=O)(=O)N4CCCC4)cc3c2=O)CC1 -6.83
Cc1nccn1CCC1CCCCN1C(=O)CCc1nnc(-c2ccsc2)o1 (configuration not stated) -4.86
Clc1ccc(-c2nc3ccccn3c2CN2CCSCC2)cc1 -5.66
CCOc1ccc(CC(=O)Nc2ccc(S(=O)(=O)Nc3cc(C)on3)cc2)cc1OCC -7.96
O=C(Nc1ccccc1Cl)N1CCN(c2ccc3nncn3n2)CC1 -4.64
O=C(CN1CCN(c2ccc(Cl)cc2)CC1)N1CCCC1 -6.44
CCCCCC(=O)N1CCN(S(=O)(=O)c2ccc3c(c2)OCCCO3)CC1 -12
CCN(CC)c1ccc(C2C3CCCCC3(O)CCN2CC(=O)Nc2ccccc2)cc1 (configuration not stated) -5.44
CCCCOC(=O)CNc1nnc(SCC(=O)OCC)[nH]c1=O -10.5
C=CCNC(=O)c1csc(-c2ccccc2)n1 -6.07
CCCCC(=O)Nc1ccc2c(c1)C(=O)NC2=O -4.77

B-score, inactive:
CC(=O)OCCN(CCCn1c(-c2ccncc2)nc2ccccc21)c1nc(-c2ccc(C)cc2)cs1
CN1CCN(NC(=O)Nc2ccc(Br)cc2)CC1
COc1ccc(/C=C2\SC(=S)N(CCC(=O)Nc3ccccn3)C2=O)cc1OC
O=C(COc1nsnc1N1CCOCC1)Nc1ccccc1Cl
COc1ccc2c(c1)C(=O)Nc1cc(Cl)ccc1N2
CC1(C)Cc2cccc(OCC(=O)Nc3nccs3)c2O1
COc1ccc(C2(O)C(=O)Nc3ccccc32)cc1 (configuration not stated)
C/C(=N\NC(=O)Cc1ccc(Br)cc1)c1cccnc1
O=C(CN1CCN(c2ccc(Cl)cc2)CC1)c1ccccc1
CCN(CC)S(=O)(=O)c1ccc(N(C)Cc2cccc(OC)c2OC)nc1
C=CCSc1nsc(NC(=O)Nc2cccc(C(C)=O)c2)n1
Cc1nc(-c2ccc(F)cc2)c(CC(=O)N2CCN(S(=O)(=O)c3ccc(F)cc3)CC2)s1
CCOCCOCCC(C(=O)O)P(=O)(c1ccccc1)c1ccccc1 (configuration not stated)
O=C(CNC(=O)C12CC3CC(CC(C3)C1)C2)OCC(=O)N1CCCCC1
CC(Oc1ccccc1F)C(=O)NN (configuration not stated)
CO/N=C(/CS(=O)(=O)c1ccc(Br)cc1)c1ccc(OC)cc1
COc1ccc(NC(=O)c2sc3nc(C)nc(N4CCN(c5ccccn5)CC4)c3c2C)c(OC)c1
CCOC(=O)c1ccc(NC(=O)c2nc[nH]c2C(=O)N[C@@H](CCCCNC(=O)OC(C)(C)C)C(=O)OC(C)(C)C)cc1
COC(=O)c1sccc1NC(=O)CSc1ccccc1NS(=O)(=O)c1cc(Cl)ccc1Cl
NC(=O)NC(=O)C(OC(=O)CCNS(=O)(=O)c1ccccc1)c1ccccc1 (configuration not stated)
COc1ccc(COC(=O)c2ccc(Cl)c(S(=O)(=O)N3CCOCC3)c2)cc1F
CCC(=O)N(C)C(c1ccccc1Cl)c1nnnn1-c1c(C)cccc1C (configuration not stated)
Cc1ccccc1S(=O)(=O)N1[C@@H](c2cccc(Cl)c2)C(C(=O)O)=CC[C@H]1c1ccc(Cl)cc1
Clc1ccc(Nc2nc(-c3cccs3)cs2)nc1
COc1ccccc1C(=O)N/C(=C/c1ccco1)C(=O)Nc1ccc(C(=O)O)cc1
CCCCCCCCCCCCN1C(=O)CSC1c1cccnc1 (configuration not stated)
Cc1occc1C(=O)NC1CCCN(Cc2ccc(CC(C)C)cc2)C1 (configuration not stated)
ON=C1/C(=N\O)CC2(C/C1=N/O)OCCO2
O=S(=O)(c1ccc(F)cc1)N1CCN(C(=S)NC2CCCC2)CC1
NC(=O)c1ccccc1N=Cc1ccc2ccccc2c1
O=C(NCc1ccncc1)NC12CC3CC(CC(C3)C1)C2
CN(C)N1C(N)=C(C#N)C(c2ccc(Br)cc2)C2=C1CCCC2=O (configuration not stated)
O=C(Cc1c(F)cccc1Cl)Nc1ccc(-n2cnnn2)cc1
COc1cc(CC(=O)N2CCC(n3nccc3NC(=O)C3CC3)CC2)cc(OC)c1OC
Cc1cc2oc(=O)cc(CN3CCN(S(=O)(=O)c4cccs4)CC3)c2cc1C(C)C
COCCN(Cc1cc2cc3c(cc2nc1Cl)OCO3)C(=O)c1cccc(C)c1
O=C(/C=C/c1ccc(Cl)cc1Cl)NCc1ccco1
COc1ccc(NS(=O)(=O)c2ccc(F)cc2F)cn1
O=C(c1ccc(Oc2ccc(Cl)cc2)c([N+](=O)[O-])c1)N1CCCC1
O=C(NNC(=O)c1cccnc1)Nc1ccccc1
COc1ccc(-c2cc(C(F)(F)F)nc(SCCC(=O)NCc3ccco3)n2)cc1
NC(=O)c1cc(S(=O)(=O)N2CCCC2)ccc1OCc1ccc(F)cc1
CCc1ccc2c(c1)C1(NN=C(c3ccccc3)S1)C(=O)N2 (configuration not stated)
CN(C)c1cccc(C(=O)N2CCC(n3nccc3NC(=O)C3CCOC3)CC2)c1 (configuration not stated)
Cc1ccc(N=C2NC(=O)/C(=C/C=C/c3ccco3)S2)cc1C
CCOCCCn1c(NN)nc2ccccc2c1=O
Cc1c(Cl)cccc1NC(=O)NCCCN1CCCC1=O
CCOC(=O)c1ccc(COC(=O)CCc2nc(-c3ccccc3)c(-c3ccccc3)o2)cc1
CCOC(=O)[C@H]1CCC[C@@H](NS(=O)(=O)c2ccc(NC(C)=O)cc2)C1
O=C(O)CN1c2cccc3cccc(c23)S1(=O)=O
COc1ccc(Nc2nc(-c3cccnc3)nc3ccccc23)cn1
Cc1cc(N2CCN(S(=O)(=O)c3ccc(C)c(C)c3)CC2)c2ccccc2n1
COc1cc(CN2CCNC(=O)C2CC(=O)NCCc2ncccc2C)cc(OC)c1 (configuration not stated)
COc1cc(C)c(S(=O)(=O)N2CCOCC2)c(C)c1C
Oc1cc2c(cc1O)CN(C(=S)NCCc1ccc(Cl)cc1)CCC2
O=C(CN1CCCC1)N1CCN(c2ccccc2)CC1
Clc1ccc(Nc2ccc3ccccc3n2)cc1
CNC(=O)c1csc(-c2ccccc2)n1
O=C(CCS(=O)(=O)c1cccc2nonc12)NCCc1ccccc1Cl
O=C(NC(=S)N1CCc2ccccc21)c1ccco1
COc1ccc(C(C)NC(=S)NC2CCCCC2)cc1OC (configuration not stated)
O=C(COc1ccccc1F)NC1CC1
CC1(C)CC(=O)C=C(N2CCCC2)C1
CCOC(=O)c1c(NC(=O)CCl)sc(C(=O)N(CC)CC)c1C
O=[N+]([O-])c1ccc2nc(-c3ccccn3)[nH]c2c1
COc1cc(CCC(=O)N2CCN(c3ccccc3Cl)CC2)cc(OC)c1OC
COc1cc(SC#N)ccc1N=Cc1c(C)[nH]n(-c2ccc(C)cc2)c1=O
O=C(CN1CCN(c2ccc(O)cc2)CC1)Nc1ccc(-c2ccccc2)cc1
O=C(Nc1nnc(-c2ccccc2F)s1)c1ccccc1F
COc1ccc(CCNC(=O)C2CCCN(Cc3nc(-c4cccc(Cl)c4)oc3C)C2)cc1OC (configuration not stated)
Cc1nccn1CCCNC(=O)CC1C(=O)NCCN1Cc1ccc(Cl)c(F)c1 (configuration not stated)
Cc1ccc(Nc2cc(=O)n(C3CCCCC3)c(=O)[nH]2)cc1C
NC(N)=NCCCc1cn(CC(=O)N2CCNCC2)nn1
Cc1ccc2c(CSc3nncs3)cc(=O)oc2c1
O=C(N/N=C/c1ccc([N+](=O)[O-])o1)c1cccc(S(=O)(=O)N2CCOCC2)c1
CN(C)S(=O)(=O)c1cccc(NC(=S)NCc2ccc3c(c2)OCO3)c1
CCOc1ccc(NC(=O)[C@H](C)NC(=O)C2CC(=O)N(c3ccc(OC)cc3)C2)cc1 (some centres not stated)
COc1ccccc1OCC(=O)Nc1ccccc1C(=O)NC1CC1
Cc1cccc(NC(=O)c2nc(S(=O)(=O)Cc3ccccc3)ncc2Cl)c1
CCCCc1nc2ccccc2c(=O)n1NC(=O)c1c(O)c2cccc3c2n(c1=O)CC3
CCCOc1ccc(CNC(=O)C2CCN(c3nn4c(=O)cc(C)nc4s3)CC2)cc1
CCOc1ccc(NC(=S)N2CCC(NC(=O)c3ccccc3)CC2)cc1
